One compound from PubChem BioAssay AID2283336 (EPA ToxCast) can be followed below.

This test has as its target Kcnn1 (gene 54261) (UniProt P70606). In words: NVS_IC_rKCaCh: NovaScreen (NVS) Ion Channel Assay for Potassium Channel, Ca2+ Act., VI (KCaCh). The method, boiled down: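 Filter-based scintillation counting of radioligand bound to rat forebrain membrane preparations, measured 1 h after compound addition. Primary screen used 25 uM in duplicate, with concentration-response follow-up; signal decrease relative to DMSO marks activity.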

Results filed as inconclusive are left out. The source made the active and inactive calls. How the source made its calls: active means hit-call score of the fitted dose curve at least 0.9, where 1 is the maximum; inconclusive means response in the unintended direction; inactive means score below 0.9.

Kcnn1 (gene 54261), sequence (P70606 whole entry, looked up): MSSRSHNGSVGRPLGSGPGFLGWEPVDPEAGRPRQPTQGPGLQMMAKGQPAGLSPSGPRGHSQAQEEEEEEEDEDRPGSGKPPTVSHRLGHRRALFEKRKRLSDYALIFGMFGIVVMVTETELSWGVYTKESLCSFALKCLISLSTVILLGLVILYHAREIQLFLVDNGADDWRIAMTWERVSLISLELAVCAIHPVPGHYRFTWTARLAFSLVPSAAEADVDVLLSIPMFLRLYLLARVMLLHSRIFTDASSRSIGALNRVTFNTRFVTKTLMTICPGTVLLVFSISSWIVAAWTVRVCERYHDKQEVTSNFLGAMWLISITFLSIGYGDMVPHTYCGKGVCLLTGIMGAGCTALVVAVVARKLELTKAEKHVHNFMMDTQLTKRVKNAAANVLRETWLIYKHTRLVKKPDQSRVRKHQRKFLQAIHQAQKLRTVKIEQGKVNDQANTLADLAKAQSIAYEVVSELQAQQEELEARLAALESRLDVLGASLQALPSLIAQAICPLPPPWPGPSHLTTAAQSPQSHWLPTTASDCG

For `CN(C)c1ccc(C(=C2C=CC(=[N+](C)C)C=C2)c2ccc(N(C)C)cc2)cc1`, the AC50 (commonly the concentration giving half of the maximal activity seen) is 16.5 µM (active).
